Experimental data as given in the supplement of paper PMC10849652.
Targets with a hit are over-represented here; the source holds about 7,900 in all. About 0.6% of all pairs of compound and target were hits.

Target: ZW10 (UniProt O43264)
Assay: log2 fold change, soluble protein after heating vs DMSO (PISA); higher = thermal stabilisation; K562 cells, 10 uM, 30 min; active = over 0.2 and 3.5 SD of the protein, either way, in both replicates (recomputed)
Method in brief: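 K562 cells at 2×10^6 cells/mL were given 10 μM compound for 30 min. Aliquots then went through 3 min of heating across 48°C-58°C, were pooled, and were extracted in PBS with 0.5% NP-40 at 4°C, and the supernatant after 21,000xg for 90 min was quantified by TMTpro 16plex LC-MS/MS with channel sums equalised. Thermal stability relative to control samples, from duplicates, is given as log2 fold change.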

Chain of ZW10 (O43264 whole entry, looked up): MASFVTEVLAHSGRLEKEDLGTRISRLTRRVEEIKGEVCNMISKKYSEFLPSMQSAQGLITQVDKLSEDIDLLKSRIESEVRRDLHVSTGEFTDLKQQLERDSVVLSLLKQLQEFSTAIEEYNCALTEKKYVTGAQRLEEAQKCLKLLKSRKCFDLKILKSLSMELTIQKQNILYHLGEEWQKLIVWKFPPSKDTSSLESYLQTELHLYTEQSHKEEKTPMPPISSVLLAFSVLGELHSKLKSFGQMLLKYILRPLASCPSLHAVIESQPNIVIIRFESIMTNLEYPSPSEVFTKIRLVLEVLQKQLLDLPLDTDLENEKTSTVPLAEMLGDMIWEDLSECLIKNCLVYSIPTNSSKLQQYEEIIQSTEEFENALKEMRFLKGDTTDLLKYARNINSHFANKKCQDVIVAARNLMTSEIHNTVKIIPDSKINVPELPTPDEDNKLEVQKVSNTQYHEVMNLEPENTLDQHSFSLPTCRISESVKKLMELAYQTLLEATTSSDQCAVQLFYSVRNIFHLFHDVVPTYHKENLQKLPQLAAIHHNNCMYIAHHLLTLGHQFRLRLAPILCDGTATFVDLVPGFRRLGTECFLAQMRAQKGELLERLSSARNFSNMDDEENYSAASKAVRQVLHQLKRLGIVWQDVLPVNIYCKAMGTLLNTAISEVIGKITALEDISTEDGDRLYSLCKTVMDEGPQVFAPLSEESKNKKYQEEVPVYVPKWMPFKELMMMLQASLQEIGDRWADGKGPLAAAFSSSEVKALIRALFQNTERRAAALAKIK

log2 fold change, inactive:
C=CC(=O)N1CCC[C@@H](n2nc(-c3ccc(Oc4ccccc4)cc3)c3c(N)ncnc32)C1 [ibrutinib] -0.007
Cc1ncc(-c2ccnc(Nc3ccc(S(C)(=O)=O)cc3)n2)n1C(C)C 0
Cn1c2cc(S(C)=O)sc2c2cnn(Cc3cccc(N)c3)c(=O)c21 (centres undefined) 0.115
CO[C@H]1C[C@@H]2CC[C@@H](C)[C@@](O)(O2)C(=O)C(=O)N2CCCC[C@H]2C(=O)O[C@H]([C@H](C)C[C@@H]2CC[C@H](n3cnnn3)[C@H](OC)C2)CC(=O)[C@H](C)/C=C(\C)[C@@H](O)[C@@H](OC)C(=O)[C@H](C)C[C@H](C)/C=C/C=C/C=C/1C [zotarolimus] 0.023
COc1cc(C(=O)O)ccc1NC(=O)[C@@H]1N[C@@H](CC(C)(C)C)[C@](C#N)(c2ccc(Cl)cc2F)[C@H]1c1cccc(Cl)c1F [idasanutlin] -0.035
Cc1nc(Nc2ncc(C(=O)Nc3c(C)cccc3Cl)s2)cc(N2CCN(CCO)CC2)n1 [dasatinib] -0.124
Cc1cc(SCc2sc(-c3ccc(C(F)(F)F)cc3)nc2C)ccc1OCC(=O)O 0.088
NC(=O)Nc1cc(-c2cccc(F)c2)sc1C(=O)N[C@H]1CCCNC1 -0.021
CC[C@H](C)[C@H](NC(=O)[C@H]([C@@H](C)CC)N(C)C(C)=O)C(=O)N[C@H](C(=O)N[C@@H](CC(C)C)C(=O)[C@@]1(C)CO1)[C@@H](C)O [epoxomicin] -0.046
